We go through 40 molecules from PubChem BioAssay (NCI).

The panel holds about 79,000 compounds, 15% with a hit somewhere; the sample as a whole holds those more often. Activity calls are given as the source filed them. No stated cut-off is given here; in the data, active means growth inhibition above about 70%; inactive means the rest.

This test can be described thus: NCI Yeast Anticancer Drug Screen. Data for the mlh1 rad18 strain (AID 175). The conditions noted are these: S. cerevisiae mlh1 rad18 strain growth inhibition; at 50.0 µM; hits give high values. The essentials: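 Cells of a genetically altered yeast strain, deficient in DNA damage repair, were treated with compound. Their growth was then compared with that of vehicle-treated cultures to give inhibition.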
For the molecule `C(=C(/C=C/C(=C/c1ccccc1)c1ccccc1)c1ccccc1)\c1ccccc1`, the growth inhibition is -0.65% (inactive).
For `CC1(S)CCC2CC1C2(C)C` (stereo not given) the value was -12.1% (inactive); for `N#CCCN(CCC#N)c1ccc(C(=O)NN)cc1`, -5.3% (inactive).
`OCC1NC(CO)C(O)C1O` (stereo not given): the growth inhibition is 11.2% (inactive).
Next, `COc1ccc(OC)c(NC(=O)Nc2nccs2)c1`: 32.5% (inactive).
Next, `N=c1c2ccccc2nc2oc3ccc(Cl)cc3n12`: -8.55% (inactive).
Next, `COc1ccc(N)c(OC)c1`: -34% (inactive); `O=C(CC(O)(C(F)(F)F)C(F)(F)F)c1ccc(Cl)c([N+](=O)[O-])c1`: 98.8% (active); `CCCc1cc(=O)oc2c3c(c4c(c12)OC(C)(C)C=C4)O[C@H](C)[C@@H](C)C3O` (stereo not given in full): -3.4% (inactive).
For the molecule `CSc1nc(N)c(NS(=O)(=O)c2ccc(NC(C)=O)cc2)c(=O)[nH]1`, the growth inhibition was 15.4% (inactive).
For `O=C(Nc1ccc([N+](=O)[O-])cc1Cl)c1ccc(C(=O)Nc2ccc([N+](=O)[O-])cc2Cl)cc1` the value was 0.55% (inactive); for `O=c1oc2ccc(Cl)cc2n1CN1CCOCC1`, 5.55% (inactive).
`C[N+](C)(CCCN1C(=O)c2cccc3c(Br)ccc(c23)C1=O)Cc1ccc(Cl)c(Cl)c1`: the growth inhibition is 98% (active).
For `CCCN(CCC)C1=Nc2ccccc2-n2cnnc2C1` the value was -11.4% (inactive).
For `C1CCC(NCSC2=NCCS2)CC1` the value was 1.9% (inactive); for `N#CCN(CCc1ccccc1)CCc1ccccc1`, 34.1% (inactive); for `O=S1(=O)CC2C3CC(Oc4ccccc4)C(C3)C2C1` (stereo not given), -6.5% (inactive).
For `CC(CO)(CO)N1C(=O)c2cccc3cc([N+](=O)[O-])cc(c23)C1=O` the value was 14.3% (inactive); for `Cc1cc2nc3c(=O)[nH]c(=O)nc-3n(CCN(CCO)CCO)c2cc1Cl`, 17.8% (inactive); for `NC(=S)SC1=NNC2(C(=O)N1)c1ccccc1-c1ccccc12`, 14.6% (inactive).
For `CC(=O)OC[C@@]12CC[C@H]3C(C)(C)CCC[C@]3(C)[C@H]1C[C@@H](C1=CC(=O)O[C@H]1O)O2`, the growth inhibition was 90% (active).
Next, `O=C(NC(C(=O)O)c1ccccc1)c1ccc([N+](=O)[O-])cc1` (stereo not given): 11.6% (inactive); `CSc1nsc(SC)c1C(N)=O`: -0.85% (inactive).
For `O=C(NC1C=Nc2ccc([N+](=O)[O-])cc2NC1=O)c1ccc(Cl)cc1` (stereo not given) the value was -8.5% (inactive).
As for `COc1ccc2c(c1)CCCN2S(=O)(=O)c1ccccc1[N+](=O)[O-]`, the growth inhibition is 1.85% (inactive).
With `COc1ccc(/C=C(\C(C)=O)C(=O)Nc2ccccc2)cc1`, the growth inhibition is 25.4% (inactive).
For `CC(=O)NC(Cc1ccccc1)c1ccccc1` (stereo not given) the value was 10.8% (inactive); for `N=c1ccc2nc(N)nn(O)c-2c1`, -44% (inactive); for `C[n+]1ccccc1C(O)C(O)c1cccc[n+]1C` (stereo not given), 9.6% (inactive).
For `Oc1ccccc1-n1nc2ccc3nonc3c2n1` the value was -40.5% (inactive); for `Cc1ccccc1C(=O)NNC(=O)c1ccc2ccccc2c1`, -9.45% (inactive).
Next, `O=C(O)c1oc2cccc3c2c1CCC3`: -4.2% (inactive).
For `CCOC(=O)NCC1(c2ccccc2)CCN(Cc2ccccc2)CC1`, the growth inhibition was -1.7% (inactive).
With `NC(=O)c1ccccc1NC(=O)CCCOc1ccccc1`, the growth inhibition is 9.2% (inactive).
Regarding `CCOC(=O)C(C)C(=O)C(C)C` (stereo not given), the growth inhibition was -9.35% (inactive).
With `O=c1c2cnc3c4cccnc4ccc3c2[nH]n1-c1ccccc1`, the growth inhibition was -2.8% (inactive).
For `Cc1ccc(Sc2cccc3c2C(=O)c2c(Sc4ccc(C)cc4)cccc2C3=O)cc1` the value was -11.3% (inactive).
For `CCOC(=O)CNCc1cccc(Cl)c1` the value was 24.2% (inactive); for `CC1(C)CC(=O)C2=C(C1)NC(=S)C(C#N)C2c1ccccc1` (stereo not given), 30.2% (inactive).
`O=COC1CCCCCC1`: the growth inhibition was 12.9% (inactive).
